Screening results: PubChem BioAssay, several laboratories
Hits are enriched below; roughly 1.5% of the tested compounds scored in any of these assays.
BCLXL inh: Bcl-xL (human) inhibition; hit rate 0.7% among 320,000; inhibition, % at 10.9 µM; GST-Bcl-xL / FITC-Bim BH3 peptide fluorescence polarization;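 active means inhibition above the mean of all tested compounds plus 3 SD, cutoff set per campaign, cut at about 30% in these data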;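 further: 0% = DMSO wells and 100% = unlabeled Bim-BH3 peptide competitor; inhibitors lower millipolarization by displacing the labeled peptide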
GLD-1 RNA inh: GLD-1-TGE RNA interaction inhibition (C. elegans); Q17339; purified GLD-1 + fluorescein TGE RNA, fluorescence polarization; inhibition, % at 5.96 µM; hit rate 0.44% among 320,000; AID 2280;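 active means percent inhibition above a per-plate cutoff, the plate mean of test compounds plus 3 SD, cut at about 30% in these data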;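 further: 0% = DMSO wells with GLD-1 and probe and 100% = wells lacking GLD-1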
Target sequence (Q17339 whole entry, looked up): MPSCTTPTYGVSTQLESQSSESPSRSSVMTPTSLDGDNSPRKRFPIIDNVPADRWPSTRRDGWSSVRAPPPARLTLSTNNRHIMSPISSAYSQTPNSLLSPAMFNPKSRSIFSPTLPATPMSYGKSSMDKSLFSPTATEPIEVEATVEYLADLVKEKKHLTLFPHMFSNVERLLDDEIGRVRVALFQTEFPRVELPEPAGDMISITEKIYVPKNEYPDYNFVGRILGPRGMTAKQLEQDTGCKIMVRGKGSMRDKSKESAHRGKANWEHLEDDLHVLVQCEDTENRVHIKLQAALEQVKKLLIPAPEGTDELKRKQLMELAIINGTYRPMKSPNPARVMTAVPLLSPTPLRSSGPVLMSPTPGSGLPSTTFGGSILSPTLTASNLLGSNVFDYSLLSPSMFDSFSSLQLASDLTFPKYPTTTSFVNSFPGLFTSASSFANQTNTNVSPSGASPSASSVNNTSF
MEX-5 binding: C. elegans MEX-5 TCR-2 RNA binding activity. Q9XUB2. MEX-5/FITC-TCR2 RNA binding, fluorescence polarization; active compounds read low. activity score (negative = inhibition of binding), % at 10 µM. hit rate 0.38% among 300,000;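 active means inhibition past about -25% in most replicates, and total fluorescence under double the plate's negative control median, limit read from the data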;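 further: 0% = DMSO and -100% = 5 µM competing unlabeled TCR2 RNA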
EBV gp42 inh: inhibitors of Epstein-Barr virus glycoprotein 42; Q1HVG2; Fluorescence polarization binding assay, mP read-out; inhibition, % (tested at 21.74 µM); hit rate 0.42% among 220,000; AID 1085; in the data active means inhibition above about 50%
MCL1 BIM primary: MCL1-BIM-BH3 interaction inhibition (human); GST-MCL1 / FITC-Bim-BH3 fluorescence polarization; Q07820; AID 2057; inhibition, % at 10.9 µM; hit rate 0.68% among 320,000;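 active means inhibition above the mean inhibition of all tested compounds plus 3 SD, set per campaign, cut at about 40% in these data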;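 further: 0% = DMSO wells and 100% = unlabeled Bim-BH3 peptide control; higher means more loss of mP so more displacement of Bim peptide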
eLon inh: inhibitors of E. coli Lon protease | P0A9M0 | purified E. coli Lon protease, fluorescence polarization | inhibition, % at 7.94 µM | hit rate 0.42% among 360,000; in the data active means inhibition above about 13%, passing the limit was not always enough;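 further: 0% = enzyme with probe and DMSO and 100% = no enzyme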
Bcl-xL conf: Bcl-xL (human) inhibition, MCL1 counter-screen confirmation; shares compounds with MCL1 BIM primary; GST-Bcl-xL / FITC-Bim BH3 peptide FP binding; inhibition, % at 10.9 µM; hit rate 54% among 1,700; AID 2166;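 active means inhibition above a cutoff equal to the mean inhibition of all tested compounds plus 3 SD, cut at about 30% in these data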;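 further: 0% = DMSO wells and 100% = unlabeled Bim BH3 control peptide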
MCL1 BIM confirm: confirmation of human MCL1 and BIM-BH3 interaction inhibitors. shares compounds with MCL1 BIM primary. GST-MCL1 / FITC-Bim-BH3 fluorescence polarization. inhibition, % at 10.9 µM. hit rate 61% among 1,700. AID 2168;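 active means inhibition above the average of all tested compounds plus 3 SD, cut at about 40% in these data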;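 further: 0% = DMSO wells and 100% = unlabeled Bim-BH3 control peptide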
* = called active by the depositor.

COc1ccc(S(=O)(=O)/N=C2/NC(=O)/C(=C/c3ccco3)S2)cc1 was read as BCLXL inh 22, GLD-1 RNA inh 10, MEX-5 binding -4, EBV gp42 inh -8, MCL1 BIM primary 42*, eLon inh -28, Bcl-xL conf 18 and MCL1 BIM confirm 24.
Screening CCOc1ccc(NC(=O)CN(c2ccc(OC)c(OC)c2)S(=O)(=O)c2ccc(C)cc2)cc1 returned BCLXL inh -3, GLD-1 RNA inh -4, MEX-5 binding -2, MCL1 BIM primary -5 and eLon inh 0.
`CCC(C)(C)NC(=O)C(c1cccc(OC)c1OC)N(CCC(C)C)C(=O)CCC(=O)Nc1cc(C)on1` (stereo unspecified) gave BCLXL inh 0, GLD-1 RNA inh -3, MEX-5 binding 0, EBV gp42 inh -5, MCL1 BIM primary -2 and eLon inh 1.
`Cc1cccn2c(=O)c(C=O)c(N3CCN(c4ccccc4)CC3)nc12` gave BCLXL inh 37*, GLD-1 RNA inh 0, MEX-5 binding -9, EBV gp42 inh 11, MCL1 BIM primary 60*, eLon inh 5, Bcl-xL conf 39* and MCL1 BIM confirm 49*.
Screening CC(C)NC(=O)CN1C(=O)c2ccccc2S1(=O)=O returned BCLXL inh 5, GLD-1 RNA inh 6, MEX-5 binding 0, EBV gp42 inh 3, MCL1 BIM primary active, eLon inh 2, Bcl-xL conf 6 and MCL1 BIM confirm -3.
For Oc1ccc(/C=N/n2c(COc3ccccc3)n[nH]c2=S)cc1O the results were BCLXL inh 11, GLD-1 RNA inh -10, MEX-5 binding -11, MCL1 BIM primary 44*, eLon inh -5, Bcl-xL conf 20 and MCL1 BIM confirm 31.
`CC(C)NC(=O)c1cc(C2CCCCN2C(=O)c2ccccc2)on1` (stereo unspecified) gave eLon inh -6.
Screening CC(C)(C)NC(=O)NC(=O)CN1CCCc2ccccc21 returned BCLXL inh 77*, GLD-1 RNA inh 6, EBV gp42 inh -2, MCL1 BIM primary 84*, eLon inh -30, Bcl-xL conf 11 and MCL1 BIM confirm 13.
Screening CN(C(=O)CN1C(=O)NC(C)(c2cccc(Br)c2)C1=O)C1CCCCC1 (stereo unspecified) returned BCLXL inh 8, GLD-1 RNA inh -2, MCL1 BIM primary 82*, eLon inh -3, Bcl-xL conf 4 and MCL1 BIM confirm 0.
Screening COc1ccc(C(=O)N/N=C/c2cc3ccccc3[nH]c2=S)cc1 returned BCLXL inh 17, GLD-1 RNA inh 11, MEX-5 binding 0, EBV gp42 inh 4, MCL1 BIM primary 44*, eLon inh 7, Bcl-xL conf 7 and MCL1 BIM confirm 28.
For Cc1noc(/C=C/c2cccnc2)c1[N+](=O)[O-] the results were BCLXL inh 3, GLD-1 RNA inh -10, MEX-5 binding -4, MCL1 BIM primary 1 and eLon inh 4.
For O=C1c2cccc3c([N+](=O)[O-])ccc(c23)C(=O)N1CCc1ccccn1 the results were BCLXL inh 7, GLD-1 RNA inh 7, MEX-5 binding -1, EBV gp42 inh 14, MCL1 BIM primary 4 and eLon inh 4.
`COc1ccc(CCNC(=O)c2c(N)no[n+]2[O-])cc1OC` gave BCLXL inh 5, GLD-1 RNA inh 6, MEX-5 binding -3, EBV gp42 inh 0, MCL1 BIM primary 96*, eLon inh 1, Bcl-xL conf 2 and MCL1 BIM confirm -1.
`CN1C(=CC=C2C=C(I)C(=O)C(I)=C2)C(C)(C)c2ccccc21` gave EBV gp42 inh -35 and eLon inh 0.
